IL1B secr inh: qHTS for Inhibitors of Inflammasome Signaling: IL-1-beta AlphaLISA Primary Screen. THP-1 LPS/ATP IL-1B secretion, AlphaLISA, 16 h; hits give low values. activity change, % at 57.5 µM. 360,000 tested, 4.7% active. AID 743279, 2014; in the data active = activity change below about -50%; inconclusive = mostly about -30% to -49%
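Secreted IL-1B measured by AlphaLISA bead assay after 16 h compound exposure of THP-1 cells; compounds (final up to 57.5 uM) added 1 h before LPS (250 ng/mL) and ATP (1.25 mM) stimulation; lower signal means less secretion.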
HT1080 IDH1KD tx: qHTS for induction of synthetic lethality in tumor cells producing 2HG: qHTS for the HT-1080-IDH1KD cell line; 360,000 tested, 2% active; AID 686971, 2013; Potency, µM (titrated, usually from 46.1 µM), for inactives: at the top dose activity, negative = toxicity, actives largely listed as cytotoxic; HT-1080 IDH1 knockdown viability, ATP luminescence, 48 h;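 also: potency is read from the fitted curve at half-maximal effect; 0% = DMSO wells and -100% = cell-free medium wells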
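In this qHTS, HT-1080 cells depleted of IDH1 are exposed for 48 h at 37 °C to compound titrations. Toxicity is scored from CellTiter-Glo luminescence, with DMSO as full viability and medium alone as none.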
HT1080-NT tox: qHTS for induction of synthetic lethality in tumor cells producing 2HG: qHTS for the HT-1080-NT fibrosarcoma cell line | HT-1080-NT fibrosarcoma viability, CellTiter-Glo ATP luminescence, 48 h | Potency, µM (titrated, usually from 46.1 µM), for the others: at the top dose activity, negative = less viability, actives largely listed as cytotoxic | 360,000 tested, 1.6% active;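 also: NT is the 2HG producing partner of a matched IDH1 knockdown line; potency is read from the fitted curve at half-maximal effect; 0% = DMSO-treated cells and -100% = media-only wells without cells; nearly all actives have a fitted effect of over 55% in size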
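HT-1080-NT fibrosarcoma cells (2HG-overproducing), 750 cells/well in RPMI with 5% FBS, dosed after 2 h and incubated 48 h at 37C. CellTiter-Glo luminescence normalized to DMSO and no-cell wells; concentration-response curves fitted and classed.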
DT40 TDP1 CPT: qHTS for Inhibitors of human tyrosyl-DNA phosphodiesterase 1 (TDP1): qHTS in cells in presence of CPT; chicken DT40 Tdp1-/-;hTDP1 cells + 20 nM CPT, ATP luminescence, 48 h; Potency, µM (top dose mostly 46.2 µM), inactives show at the top dose activity change, negative = growth inhibition, most hits filed as inhibitors; 420,000 tested, 12% active; also: potency is read from the fitted curve at half-maximal effect; nearly all actives have a fitted effect of over 55% in size
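Chicken DT40 Tdp1-/- cells stably complemented with human TDP1 were seeded at 400 cells/well in medium containing 20 nM camptothecin, exposed to pin-transferred compounds, and grown at 37 °C for at least 48 hr. Viability was read as ATP luminescence.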
12-LOX inh: Primary qHTS assay for inhibitors of human arachidonate 12S-lipoxygenase (ALOX12): Round 2; purified 12hLO, xylenol orange hydroperoxide absorbance; 580,000 tested, 1.1% active; Potency, µM (doses to about 108 µM), without a hit: at the top dose activity change, negative = inhibition, actives largely listed as inhibitors; AID 1671190, 2021; Polyunsaturated fatty acid lipoxygenase ALOX12 (Homo sapiens), P18054; also: potency is read from the fitted curve at half-maximal effect
Target sequence (P18054 whole entry, looked up): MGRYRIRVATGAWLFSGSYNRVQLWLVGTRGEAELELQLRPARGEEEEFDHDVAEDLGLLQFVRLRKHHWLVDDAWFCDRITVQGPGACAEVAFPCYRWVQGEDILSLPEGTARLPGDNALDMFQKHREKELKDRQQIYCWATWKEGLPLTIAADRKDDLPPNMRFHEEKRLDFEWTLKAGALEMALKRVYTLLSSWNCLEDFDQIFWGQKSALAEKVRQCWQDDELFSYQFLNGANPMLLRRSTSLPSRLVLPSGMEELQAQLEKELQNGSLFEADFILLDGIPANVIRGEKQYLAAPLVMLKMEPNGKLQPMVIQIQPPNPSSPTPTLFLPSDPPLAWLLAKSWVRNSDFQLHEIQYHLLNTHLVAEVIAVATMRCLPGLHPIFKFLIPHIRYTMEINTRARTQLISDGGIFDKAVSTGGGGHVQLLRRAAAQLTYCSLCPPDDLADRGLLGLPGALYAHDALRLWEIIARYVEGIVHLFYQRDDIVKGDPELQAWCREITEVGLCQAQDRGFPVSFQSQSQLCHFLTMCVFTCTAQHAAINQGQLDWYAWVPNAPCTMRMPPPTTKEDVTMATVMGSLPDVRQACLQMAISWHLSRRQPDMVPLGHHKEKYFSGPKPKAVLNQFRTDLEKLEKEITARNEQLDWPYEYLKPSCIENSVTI
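Purified human 12hLO at 150 nM in 25 mM Hepes, 0.01% Triton X-100, pH 7.0, preincubated 15 min at room temperature with compound. Reaction started with 40 uM arachidonic acid, 30 min at room temperature. Hydroperoxide measured by Fe-xylenol orange, 573/405 nm absorbance ratio.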
TDP1 cell noCPT: qHTS for Inhibitors of human tyrosyl-DNA phosphodiesterase 1 (TDP1): qHTS in cells in absence of CPT; DT40 Tdp1-/- hTDP1 cells, no CPT, ATP luminescence, 48 h; Potency, µM (highest dose often 46.2 µM), without a hit: at the top dose activity change, negative = growth inhibition, most hits filed as inhibitors; 420,000 tested, 15% active; also: potency is read from the fitted curve at half-maximal effect; nearly all actives have a fitted effect of over 55% in size
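Stably hTDP1-transfected Tdp1-null chicken DT40 cells were treated with library compounds minus camptothecin and grown for at least 48 hr at 37 °C, after which cellular ATP was quantified by luminescence.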
Starred values were filed as active, the others as inactive; ? = inconclusive; · = not tested or not shown; ! = not confirmed by another sample; [ ] = another dose, or the depositor's remark. The entries come from a sample that favours hits as a whole. Unless noted, calls follow the shape of the dose curve; as a rule, active = well fitted curve in the direction sought with a large enough effect; inconclusive = small, poorly fitted or top-dose-only effect, or another doubt; inactive = no such curve, though single readings can be large; an effect the other way counts as inactive or inconclusive. Unless noted, % is scaled to controls: 0 for no effect and ±100 for the full control effect.

SMILES	IL1B secr inh	HT1080 IDH1KD tx	HT1080-NT tox	DT40 TDP1 CPT	12-LOX inh	TDP1 cell noCPT
CC(C)(C)c1ccc(S(=O)(=O)NNC(=O)C2CCN(Cc3cccc(F)c3)CC2)cc1	-54.2*	-28.6%	-26.8%	-3.0%	1.6%	-11.8%
CCOC(=O)c1c(NC(=O)C(Sc2ccccc2)c2ccccc2)sc(C(=O)N(C)C)c1C (centres undefined)	-24.9	?	-4.3%	?	2.4%	16.4µM*
COC(=O)[C@]12CCCCC=C1N(Cc1ccc3c(c1)OCO3)C(=O)[C@H](CC(=O)NCCc1ccccc1OC)C2	·	11.6µM*	?	23.1µM*	1.0%	18.4µM*
C[C@@H]1CC=C[C@H]2[C@H]1C(=O)N(Cc1ccccc1)[C@H]2c1ccc(F)c(-c2ccc(N(C)C)cc2)c1	-1.1	-26.8%	?	8.2µM*	-0.2%	14.6µM*
O=C(Nc1ccc(F)c(F)c1)c1cc(S(=O)(=O)NC2CCCCCC2)ccc1F	·	·	·	20.6µM*	?	20.6µM*
O=C(CSc1nnc(Nc2cccc(F)c2)s1)Nc1ccnn1C1CCCC1	·	·	·	·	-9.6%	·
COc1ccc(N2CCN(C(=O)CCNS(=O)(=O)c3ccc(Br)s3)CC2)cc1	-2.7	-2.1%[9.24 µM]	-3.1%	13µM*	0.0%	?
CCOc1ccc(CC(=O)N2N=C(C)CC2(O)C(F)(F)F)cc1 (centres undefined)	-8.0	8.1%	8.7%	18.4µM*	-14.8%	5.8µM*
Clc1cccc(N2CCN(c3c4c(nc5nncn35)CCC4)CC2)c1	·	·	·	18.4µM*	-28.7%	7.31µM*
CC12CCC3C(CCC4CC(O)CCC43C)C1CC=C2c1ccccc1 (centres undefined)	·	·	·	·	0.0%	·
COc1cc(Cl)cc2cc(C(=O)N3CCOCC3)c(=O)oc12	·	·	·	·	3.3%	·
O=C(Nc1ccc(Oc2ccccc2)cc1)N[C@H]1CO[C@H]2[C@@H]1OC[C@@H]2Nc1nccc(-c2cccc(F)c2)n1	·	·	·	·	-12.4%	·
CNc1nc2c(c(=O)n(C)c(=O)n2C)n1Cc1ccccc1	1.9	-14.9%	-1.8%	?	0.0%	13µM*
CC(=O)Nc1ccc(NC(=O)COC(=O)C2CCN(/C=C/C(=O)C(F)(F)F)CC2)cc1	·	·	·	·	5.5%	·
CCOc1ccc(-c2c(C)nn3c(C)c(C(=O)NCCc4ccc(Cl)cc4)cnc23)cc1OCC	·	·	·	14.6µM*	-21.8%	6.51µM*
N#CCSC1=Nc2ccccc2CS1	·	·	·	·	-10.8%	·
CCS(=O)c1ccccc1C(=O)NCc1ccc(C)cc1 (centres undefined)	·	·	·	·	17.8µM*	·
CCn1c(=O)cc(SCC(=O)NCCc2cc(OC)ccc2OC)c2ccccc21	·	·	·	20.6µM*	-20.5%	20.6µM*
CCOc1ccccc1Oc1c(C)oc2cc(OCC(=O)Nc3ccc(O)cc3C)ccc2c1=O	·	·	·	·	-1.9%	·
COC(=O)CC1(C(=O)OC)Oc2ccc(Br)cc2C(=O)N1c1cc(Cl)cc(Cl)c1 (centres undefined)	-28.7	-1.9%	?	?	0.0%	?
Cc1ccccc1C(=O)N1CCC(C(=O)N(C)CCOc2ccccc2)CC1	-4.6	-3.1%	-3.6%	?	21.8%	?
COc1ccccc1C/C(N)=N/OC(=O)c1cccs1	9.2	-27.2%	?	?	-17.7%	?
O=c1oc2ccccc2cc1-c1csc(Cc2nc(-c3ccc(Cl)cc3)cs2)n1	8.3	-10.8%	1.1%	?	7.8%	25.9µM*
Cc1ccc(C)c(Nc2nnc(-c3ccc(C)c(S(=O)(=O)NCC4CCCO4)c3)c3ccccc23)c1 (centres undefined)	·	·	·	18.4µM*	-16.8%	5.17µM*
CCNC(=S)NNC(=O)c1ccccn1	82.0	-25.1%	1.4%	20.6µM*	10.8%	?
SMILES	IL1B secr inh	HT1080 IDH1KD tx	HT1080-NT tox	DT40 TDP1 CPT	12-LOX inh	TDP1 cell noCPT
COc1ccccc1CNC(=O)C1CC2Cn3c(nc4cc(Cl)c(Cl)cc43)C2N1C (centres undefined)	?	-18.7%	?	?	11.2µM*	23.1µM*
Cc1nc(C)c(-c2ccc(SCC(=O)Nc3ccc(C)c(F)c3)nn2)s1	·	·	·	-22.0%	0.0%	-28.3%
CC(=O)Nc1ccc(SCC(=O)c2cc(C)n(-c3ccccc3F)c2C)cc1	-9.0	-9.9%	-8.8%	?	-14.0%	?
Cc1ccc(C(=O)Nc2ccc(S(=O)(=O)N(Cc3ccccc3)c3ccccc3)cc2)cc1	·	·	·	16.4µM*	-14.8%	23.1µM*
COCCOCc1nc(C2CCN(C(=O)NCCc3ccccc3)CC2)no1	·	·	·	·	35.6%	·
CO[C@H]1CN(C)C(=O)c2ccc(NC(=O)C3CCC3)cc2OC[C@H](C)N(Cc2ccccn2)C[C@@H]1C	31.5	20.5%	18.2%	11.3%	3.3%	-17.9%
Cc1ccc(NC(=O)c2c(C)oc3ccc(O)c(CN4CCCCC4)c23)c(C)c1	·	·	·	11.6µM*	?	16.4µM*
CC(=O)Nc1cc(NC(C)=O)cc(-c2nc3ccccc3[nH]2)c1	12.8	21.5%	23.1%	8.2µM*!	184.3%	5.8µM*!
COc1ccc(C[C@H]2CN3C(=NC[C@@H]3C(C)C)N2CCNC(=O)c2ccc(C)c(Br)c2)cc1	-63.1*	-26.1%	?	9.2µM*	·	8.2µM*
CCCCn1nc(C(=O)Oc2ccc(C(C)=O)cc2)c2ccccc2c1=O	·	·	·	·	-8.8%	·
Cc1nc(C)c(-c2ccc(SCC(=O)Nc3ccccc3F)nn2)s1	·	·	·	?	-18.0%	14.6µM*

Screening results: PubChem BioAssay, National Center for Advancing Translational Sciences (NCATS)
